From PubChem BioAssay
The source made the active and inactive calls.

Key:
[1] = tested on: Plasmodium falciparum Sir2 (PF13_0152, Sir2A); experiment: Plasmodium falciparum Sir2A binding compounds – biochemical, small-molecule microarray, 635 nm fluorescence, primary screen (AID 1098); conditions: fluorescence 635 nm, higher = more signal;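 also: score merges spot fluorescence intensity with its signal-to-noise ratio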
[2] = probe aDKK1 binding to arrayed compounds – biochemical, biotinylated probe, 635/667 nm fluorescence, primary screen (AID 1099); conditions: small-molecule microarray, higher = more signal;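 also: score merges 667nm spot fluorescence with signal to noise across triplicate slides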
[3] = probe aCHRDL2 binding to arrayed compounds – biochemical, biotinylated probe, 635/667 nm fluorescence, primary screen (AID 1100); conditions: small-molecule microarray, higher = more signal
[4] = change in splice reporter luminescence, either direction, cell-based, HEK293, spliceosome inhibition project, primary screen (AID 1101); conditions: HEK293 splicing luciferase reporter, 24 h, higher = more signal, called active from +8 up or from −8 down;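 also: HEK293 cells carrying a splicing-competent luciferase reporter gene; test concentration not given here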
[5] = target: Fibroblast growth factor 10 (Homo sapiens) (UniProt O15520); experiment: compounds binding fibroblast growth factor 10 – biochemical, small-molecule microarray, 635 nm fluorescence, primary screen (AID 1102); conditions: FGF10 binding, fluorescence 635 nm, higher = more signal
[6] = tested on: glycogen synthase kinase-3 (GSK3A per assay name; protocol says GSK3B); experiment: compounds binding glycogen synthase kinase-3 – biochemical, small-molecule microarray, 635 nm fluorescence, GSK3A, primary screen (AID 1103); conditions: fluorescence 635 nm, higher = more signal; also: the record names both GSK3A and GSK3B
[7] = target: Epidermal growth factor receptor (Homo sapiens) (UniProt P00533); experiment: compounds binding epidermal growth factor receptor – biochemical, small-molecule microarray, 635 nm fluorescence, primary screen (AID 1104); conditions: EGFR binding, higher = more signal;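 also: score merges 667 nm emission intensity with spot signal to noise over triplicate slides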
[8] = target: Follistatin-related protein 3 (Homo sapiens) (UniProt O95633); experiment: compounds binding follistatin-related protein 3 – biochemical, small-molecule microarray, 635 nm fluorescence, primary screen (AID 1105); conditions: FSTL3 binding, higher = more signal;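 also: score merges emission near 667 nm and signal to noise per printed spot across three slides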
[9] = target: Dickkopf-related protein 1 (Homo sapiens) (UniProt O94907); experiment: small molecules binding DKK1 protein – biochemical, small-molecule microarray, 635 nm fluorescence scan, primary screen (AID 1106); conditions: higher = more signal;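 also: score merges emission near 667 nm with signal to noise over three replicate slides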
[10] = tested on: Inhibin beta A chain (activin A); experiment: small molecules binding activin A – biochemical, small-molecule microarray, 635 nm fluorescence scan, primary screen (AID 1107); conditions: INHBA, higher = more signal;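 also: mouse activin A protein probed at 4.33 µg/mL on printed slides; score merges bound-protein fluorescence near 667 nm with spot signal-to-noise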
[11] = tested on: Human papillomavirus type 1a protein E7 (residues 44-93); experiment: small molecules binding HPV E7 44-93 – biochemical, small-molecule microarray, residues 44-93, 635 nm fluorescence, primary screen (AID 1108); conditions: fluorescence 635 nm, higher = more signal;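 also: E7 fragment applied at 1 µg/mL in TBST for 1 h at 4 C; score combines spot fluorescence with its signal to noise ratio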
[12] = hepatitis C replication reporter changes, two-sided – Huh7 cells, luciferase reporter, HCV replication inhibitor project, primary screen (AID 1109); conditions: Huh7 HCV replicon luciferase reporter, 48 h; higher = more signal;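 also: huh7 hepatoma cells harbouring a luciferase neomycin HCV replicon reporter; luciferase luminescence as measure of HCV replicon replication; test concentration not given here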
[13] = target: Left-right determination factor 2 (Homo sapiens) (UniProt O00292); experiment: small molecules binding LEFTY2 protein – biochemical, small-molecule microarray, 635 nm fluorescence scan, primary screen (AID 1110); conditions: higher = more signal
[14] = target: Calmodulin-1 (Homo sapiens) (UniProt P0DP23); experiment: small molecules binding calmodulin-1 with EGTA – biochemical, small-molecule microarray, Cy5-labelled CALM1, profiling panel (AID 1111); conditions: Cy5-CALM1 binding fluorescence, higher = more signal;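 also: labelled calmodulin applied in Tris saline Tween buffer holding calcium plus EGTA and DTT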
[15] = target: Calmodulin-1 (Homo sapiens) (UniProt P0DP23); experiment: small molecules binding Ca-loaded calmodulin-1 – biochemical, small-molecule microarray, Cy5-labelled CALM1, plus calcium, artefact control for SMM control-protein annotation, profiling panel (AID 1112); conditions: Cy5-CALM1 binding fluorescence, higher = more signal;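 also: score merges spot fluorescence with signal to noise from triplicate slides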
[16] = probe aWnt5a binding to arrayed compounds – biochemical, biotinylated probe, 635/667 nm fluorescence, primary screen (AID 1113); conditions: small-molecule microarray, higher = more signal;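 also: score merges 667 nm fluorescence intensity with signal-to-noise per printed feature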
[17] = probe aShh binding to arrayed compounds – biochemical, biotinylated probe, 635/667 nm fluorescence, primary screen (AID 1114); conditions: small-molecule microarray, higher = more signal;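 also: probe is biotin-labelled aShh protein from a stem cell growth factor screen; measures binding of labelled protein to compounds printed on the slide; score merges feature fluorescence at 667 nm with signal-to-noise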
[18] = probe aNog binding to arrayed compounds – biochemical, biotinylated probe, 635/667 nm fluorescence, primary screen (AID 1115); conditions: small-molecule microarray, higher = more signal;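 also: probe is biotinylated aNog protein used at 0.15 µg/mL for 1 h at 4 C; z-score combines 667 nm fluorescence of each spot with its signal to noise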
[19] = target: Torsin-1A-interacting protein 1 (Homo sapiens) (UniProt Q5JTV8); experiment: compound microarray binding of lysate hLAP1 – cell lysate, small-molecule microarray, COS7 lysate, 635/667 nm fluorescence, primary screen (AID 1116); conditions: 635 nm fluorescence, higher = more signal
[20] = target: Alpha-bungarotoxin (Bungarus multicinctus) (UniProt P60615); experiment: compounds binding labelled alpha-BTX control protein – biochemical, small-molecule microarray, Alexa647 label, 635/667 nm fluorescence, artefact control for SMM control protein annotation, profiling panel (AID 1117); conditions: alpha-BTX-A647 binding fluorescence, higher = more signal
Sequence of Alpha-bungarotoxin (Bungarus multicinctus) (P60615 whole entry, looked up): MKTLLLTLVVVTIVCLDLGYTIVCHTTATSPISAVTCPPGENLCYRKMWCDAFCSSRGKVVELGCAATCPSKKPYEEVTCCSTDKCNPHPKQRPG

Sequence of Left-right determination factor 2 (Homo sapiens) (O00292 whole entry, looked up): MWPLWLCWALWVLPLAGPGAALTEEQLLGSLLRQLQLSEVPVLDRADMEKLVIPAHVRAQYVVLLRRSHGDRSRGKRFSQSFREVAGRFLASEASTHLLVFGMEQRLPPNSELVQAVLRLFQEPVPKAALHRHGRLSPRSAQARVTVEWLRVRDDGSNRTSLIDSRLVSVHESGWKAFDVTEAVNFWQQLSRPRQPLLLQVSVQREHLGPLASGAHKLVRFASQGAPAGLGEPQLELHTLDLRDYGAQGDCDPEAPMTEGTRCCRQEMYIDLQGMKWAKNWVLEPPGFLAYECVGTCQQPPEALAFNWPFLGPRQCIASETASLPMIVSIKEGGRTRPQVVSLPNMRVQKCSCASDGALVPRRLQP
Sequence of Follistatin-related protein 3 (Homo sapiens) (O95633 whole entry, looked up): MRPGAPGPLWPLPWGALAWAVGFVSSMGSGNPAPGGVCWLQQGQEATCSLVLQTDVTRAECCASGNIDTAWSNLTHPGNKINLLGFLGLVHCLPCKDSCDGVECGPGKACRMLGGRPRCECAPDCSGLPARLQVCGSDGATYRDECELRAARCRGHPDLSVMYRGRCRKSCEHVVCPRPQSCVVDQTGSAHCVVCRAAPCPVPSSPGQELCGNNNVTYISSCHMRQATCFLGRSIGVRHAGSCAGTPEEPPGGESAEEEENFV
Sequence of Fibroblast growth factor 10 (Homo sapiens) (O15520 whole entry, looked up): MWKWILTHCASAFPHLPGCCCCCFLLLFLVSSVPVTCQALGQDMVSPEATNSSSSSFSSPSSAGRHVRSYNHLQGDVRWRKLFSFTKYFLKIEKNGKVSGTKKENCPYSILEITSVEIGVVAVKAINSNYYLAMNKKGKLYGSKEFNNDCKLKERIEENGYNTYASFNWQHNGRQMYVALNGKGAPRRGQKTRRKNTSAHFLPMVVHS
Sequence of Epidermal growth factor receptor (Homo sapiens) (P00533 whole entry, looked up): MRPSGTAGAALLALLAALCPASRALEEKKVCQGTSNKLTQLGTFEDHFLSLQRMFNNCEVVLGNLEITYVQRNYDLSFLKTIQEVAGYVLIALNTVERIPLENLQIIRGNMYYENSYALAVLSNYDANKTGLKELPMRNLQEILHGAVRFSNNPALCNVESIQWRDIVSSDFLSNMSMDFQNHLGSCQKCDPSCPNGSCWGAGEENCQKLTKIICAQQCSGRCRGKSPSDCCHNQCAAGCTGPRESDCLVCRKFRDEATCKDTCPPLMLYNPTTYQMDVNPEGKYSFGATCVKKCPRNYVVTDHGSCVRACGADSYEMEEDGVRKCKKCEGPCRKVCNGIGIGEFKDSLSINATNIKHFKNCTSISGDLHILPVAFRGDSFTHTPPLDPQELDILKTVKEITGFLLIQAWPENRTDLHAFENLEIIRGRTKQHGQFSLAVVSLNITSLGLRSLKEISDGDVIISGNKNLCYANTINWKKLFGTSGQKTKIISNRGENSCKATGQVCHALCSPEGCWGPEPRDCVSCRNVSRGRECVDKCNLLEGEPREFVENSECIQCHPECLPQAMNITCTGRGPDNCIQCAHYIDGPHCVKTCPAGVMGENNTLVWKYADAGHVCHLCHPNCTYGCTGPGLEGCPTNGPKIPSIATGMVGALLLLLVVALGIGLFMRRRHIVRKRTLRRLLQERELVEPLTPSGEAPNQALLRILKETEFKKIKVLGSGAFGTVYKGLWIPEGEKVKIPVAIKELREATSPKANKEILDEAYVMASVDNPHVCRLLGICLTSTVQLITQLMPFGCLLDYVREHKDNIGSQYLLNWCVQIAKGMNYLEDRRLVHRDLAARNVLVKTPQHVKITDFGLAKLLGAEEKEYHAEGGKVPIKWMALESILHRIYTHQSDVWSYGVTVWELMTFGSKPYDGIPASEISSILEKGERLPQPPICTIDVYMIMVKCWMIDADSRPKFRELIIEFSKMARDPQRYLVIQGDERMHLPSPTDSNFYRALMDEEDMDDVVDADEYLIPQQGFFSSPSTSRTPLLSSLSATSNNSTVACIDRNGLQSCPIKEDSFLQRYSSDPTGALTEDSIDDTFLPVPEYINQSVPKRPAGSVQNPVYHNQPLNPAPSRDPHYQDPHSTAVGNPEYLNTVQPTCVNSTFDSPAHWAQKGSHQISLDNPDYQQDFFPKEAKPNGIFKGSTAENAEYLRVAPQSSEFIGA
Sequence of Torsin-1A-interacting protein 1 (Homo sapiens) (Q5JTV8 whole entry, looked up): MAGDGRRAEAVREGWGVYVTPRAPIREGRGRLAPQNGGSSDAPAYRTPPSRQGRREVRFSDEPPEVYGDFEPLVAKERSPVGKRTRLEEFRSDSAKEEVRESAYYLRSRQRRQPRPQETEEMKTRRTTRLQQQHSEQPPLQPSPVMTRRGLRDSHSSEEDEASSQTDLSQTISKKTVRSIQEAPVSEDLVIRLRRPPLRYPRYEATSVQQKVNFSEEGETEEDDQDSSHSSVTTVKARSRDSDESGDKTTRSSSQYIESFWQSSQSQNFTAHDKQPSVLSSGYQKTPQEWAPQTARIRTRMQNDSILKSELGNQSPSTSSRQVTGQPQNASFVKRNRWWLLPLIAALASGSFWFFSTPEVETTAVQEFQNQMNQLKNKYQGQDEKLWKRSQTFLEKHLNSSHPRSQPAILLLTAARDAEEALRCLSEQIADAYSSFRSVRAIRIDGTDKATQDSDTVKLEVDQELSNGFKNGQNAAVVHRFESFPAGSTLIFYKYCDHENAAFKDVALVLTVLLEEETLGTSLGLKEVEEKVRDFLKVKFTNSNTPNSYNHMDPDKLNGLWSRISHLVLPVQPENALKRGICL
Sequence of Dickkopf-related protein 1 (Homo sapiens) (O94907 whole entry, looked up): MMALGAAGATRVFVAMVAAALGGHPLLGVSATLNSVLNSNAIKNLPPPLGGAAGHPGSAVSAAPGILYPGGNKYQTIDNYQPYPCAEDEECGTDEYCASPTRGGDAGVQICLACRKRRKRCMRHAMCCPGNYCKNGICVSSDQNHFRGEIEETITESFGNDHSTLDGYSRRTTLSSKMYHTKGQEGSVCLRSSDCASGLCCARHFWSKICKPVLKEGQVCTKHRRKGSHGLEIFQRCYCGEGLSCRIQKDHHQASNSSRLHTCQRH

Row | Compound | composite z-score [1] | composite z-score [2] | composite z-score [3] | z-score [4] | composite z-score [5] | composite z-score [6] | composite z-score [7] | composite z-score [8] | composite z-score [9] | composite z-score [10] | composite z-score [11] | z-score [12] | composite z-score [13] | composite z-score [14] | composite z-score [15] | composite z-score [16] | composite z-score [17] | composite z-score [18] | composite z-score [19] | composite z-score [20]
1 | COc1ccc([Si](C)(C)[C@H]2[C@H](CCO)O[C@@]3(C(=O)N(Cc4ccc(N5C(=O)c6ccccc6Oc6ccccc65)cc4)c4ccccc43)[C@@H]2C)cc1 | 0.094 | -0.0509 | 0.477 | -0.964 (inactive) | -0.94 | -1.96 | -0.732 | -1.25 | -1.02 | -0.917 | -0.451 | -4.8 | -0.804 | 0.12 | 0.908 | -0.124 | 0.0121 | 0.0078 | -0.438 | -0.516
2 | [N-]=[N+]=Nc1ccccc1C[C@]1(C(=O)NCc2ccccc2)COC(c2ccc(OCCCO)cc2)=N1 | 1.26 | 0.187 | 0.869 | 0.439 (inactive) | 1.16 | 1.23 | -0.404 | 1.01 | -0.537 | 0.386 | 1.4 | -3.22 | -0.576 | 0.575 | 0.154 | 0.0004 | -0.167 | 0.919 | 1.42 | 1.04
3 | COC(=O)[C@@]1(Cc2ccc(F)cc2)[C@H]2c3cc(C(=O)N(C)C)n(Cc4ccc(O)c(OC)c4)c3C[C@H]2CN1C(=O)c1ccccc1 | 0.472 | 0.0331 | 0.128 | -4.34 (inactive) | 0.448 | 0.538 | 0.269 | 0.0792 | 0.134 | 0.937 | 0.347 | -1.05 | -0.0182 | 1.17 | -0.0337 | 0.0776 | 0.207 | -0.186 | -0.105 | 0.412
4 | COC(=O)C(CC#Cc1ccc2c(c1)[C@]1(C(=O)N2)[C@H](C(=O)Nc2nc3ccccc3s2)[C@H]2C(=O)O[C@H](c3ccccc3)[C@H](c3ccccc3)N2[C@@H]1c1ccc(OCCO)cc1)C(=O)OC | 0.912 | 0.277 | 0.575 | -1.25 (inactive) | 1.15 | 1.21 | 0.468 | 1.19 | 0.344 | 0.519 | 1.39 | -1.85 | 0.768 | 1.52 | 0.326 | 0.189 | 0.427 | 1 | 2.02 | 1.62
5 | C=C[C@@H](OC)[C@H](OC(=O)Nc1ccc(OC)cc1)c1ccc(OC)c(O)c1 | -1.1 | -0.259 | 0.601 | -0.657 (inactive) | -0.818 | -0.465 | -0.75 | -1.11 | -0.642 | -0.267 | -0.546 | 0.15 | -1.86 | -0.56 | -0.194 | -0.154 | -0.367 | -0.45 | -0.386 | -0.382
